The list is not random: actives were taken first. Their share in the collection is about 3.1%.
FBA Mtb inh = inhibitors of M. tuberculosis fructose-bisphosphate aldolase; P9WQA3; purified M. tuberculosis FBA, fluorescence read-out; inhibition, % at 1 µM; hit rate 2.3% among 360,000
Target sequence (P9WQA3 whole entry, looked up): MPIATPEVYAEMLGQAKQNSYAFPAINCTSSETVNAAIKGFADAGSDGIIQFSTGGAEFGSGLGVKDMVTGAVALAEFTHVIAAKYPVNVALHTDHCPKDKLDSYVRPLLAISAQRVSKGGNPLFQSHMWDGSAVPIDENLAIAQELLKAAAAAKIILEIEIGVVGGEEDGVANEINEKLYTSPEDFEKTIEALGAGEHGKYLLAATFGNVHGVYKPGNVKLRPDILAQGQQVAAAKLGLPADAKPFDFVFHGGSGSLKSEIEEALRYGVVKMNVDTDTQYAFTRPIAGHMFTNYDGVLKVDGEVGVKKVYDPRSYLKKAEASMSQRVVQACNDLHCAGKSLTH
FadD28 FP inh = M. tuberculosis FadD28 bisubstrate binding inhibition | hit rate 0.22% among 360,000 | inhibition, % at 12.5 µM | AID 588549 | FadD28 bisubstrate probe binding, fluorescence polarization; in the data active = inhibition above about 8.5%, passing the limit was not always enough
BioA inh = inhibitors of Mycobacterium tuberculosis BioA enzyme | hit rate 0.096% among 360,000 | purified M. tuberculosis BioA enzyme, plate reader | inhibition, % at 9.99 µM | AID 602481; in the data active = inhibition above about 40%
3CLpro inhibitor = SARS-CoV 3CLpro protease inhibition. hit rate 0.14% among 290,000. inhibition, % at 6 µM. recombinant SARS-CoV 3CLpro, quenched FRET peptide cleavage; in the data active = inhibition above about 12%
GDH-TPI counter-1 = inhibits GDH-TPI coupling enzymes, artifact for Mtb FBA screen; GDH-TPI coupled enzyme counterscreen, NADH absorbance; inhibition, % at 4.8 µM; hit rate 1.2% among 360,000; AID 588335; in the data active = inhibition above about 30%
Mtb FBA confirm = Mtb FBA inhibition, confirmed; shares compounds with FBA Mtb inh; purified M. tuberculosis FBA, fluorescence read-out; inhibition, % at 1 µM; hit rate 78% among 5,600; AID 651616
GDH-TPI counter-2 = GDH-TPI inhibition counter-screen for FBA inhibitors | inhibition, % at 1 µM | GDH-TPI coupled enzyme counterscreen, fluorescence | shares compounds with FBA Mtb inh | hit rate 81% among 5,600; in the data active = inhibition above about 10%
Hits are given with their value; . = inactive; / = not tested or not shown; + = active, no number. Cut-off read from the data, not from the text of the source, unless noted: active = inhibition above about 27%; inactive = the rest.

SMILES	FBA Mtb inh	FadD28 FP inh	BioA inh	3CLpro inhibitor	GDH-TPI counter-1	Mtb FBA confirm	GDH-TPI counter-2
COc1ccc(-c2nc3c(c(=O)[nH]c(=O)n3Cc3ccccc3)n2CCO)cc1	38.9	.	.	.	.	170.2	142.9
N#Cc1ccc(-c2ccc3c(c2)OCO3)nc1SCC(=O)OCc1ccccc1	60	.	.	.	.	67	44
CCCCN(CC)CCNC(=O)c1cc2cc3ccc(Cl)cc3nc2o1	.	.	/	.	.	/	/
O=C(Nc1ccc(-c2nnc(-c3ccco3)o2)cc1)C(c1ccccc1)c1ccccc1	.	.	.	.	.	/	/
CCOc1c2ccc(C(=O)NCCCCc3ccccc3)cc2nn1C	60.0	.	.	.	.	.	.
CCCCC(NC(=O)Cc1c(C)c2cc3c4c(oc3c(C)c2oc1=O)CCCC4)C(=O)O (configuration not stated)	.	.	.	.	.	/	/
Cc1noc(C)c1S(=O)(=O)N(C)C[C@@H]1Oc2ccc(NC(=O)NC3CCCCC3)cc2CC(=O)N([C@@H](C)CO)C[C@H]1C	/	/	.	/	/	/	/
CN(C(=O)c1ccncc1)c1nnc(-c2ccncc2)s1	43	.	.	.	.	92	81
COC(=O)c1ccccc1NCCO	109	.	.	.	.	67	55
O=C(C[C@@H]1CC[C@@H](NC(=O)c2ccc3c(c2)OCO3)[C@@H](CO)O1)NCc1ccc(F)cc1	/	/	.	/	/	/	/
COc1cccc(-c2cnc3c(c2)C(=O)N([C@@H](C)CO)C[C@H](C)[C@H](CN(C)C(=O)CN(C)C)O3)c1	/	/	.	/	/	/	/
CCc1cc(=O)oc2cc(C)cc(OC(C)C(=O)NCCCn3ccnc3)c12 (configuration not stated)	54	.	.	.	.	.	.
COc1ccc(-c2cc(C(=O)N3CCN(c4ncccn4)CC3)c3ccccc3n2)cc1	31	.	.	/	.	149	123
COc1ccccc1NC(=O)N(C)C[C@H]1Oc2ncc(Br)cc2C(=O)N([C@@H](C)CO)C[C@@H]1C	/	/	.	/	/	/	/
O=C(O)CCn1c(-c2ccccc2)cc2ccccc21	57.8	.	/	.	.	.	15.9
CN(C)C(=O)C[C@H]1CC[C@H](NC(=O)C2CCOCC2)[C@@H](CO)O1	/	/	.	/	/	/	/
C[C@H](CO)N1C[C@H](C)[C@@H](CN(C)CC2CCCCC2)Oc2ccc(NC(=O)CCN3CCOCC3)cc2CC1=O	/	/	.	/	/	/	/
CC1(C)Cc2nc(Cl)c(C#N)cc2CO1	.	.	.	.	.	/	/
Cc1ccc(/C=N/NC(=O)c2cc(-c3ccc(C)o3)[nH]n2)cc1	.	.	.	.	.	/	/
CCCn1nc2cc(C(=O)NCc3ccc4c(c3)OCO4)ccc2c1OCC	61.9	.	.	.	.	186.1	167.1
O=C(NCCc1cccs1)c1cccs1	.	.	.	.	.	/	/
COc1ccc(N2CCN(C(=O)c3cc4c(s3)-c3ccccc3OC4)CC2)cc1	.	.	.	.	.	/	/
CC1=Nn2c(nnc2-c2cc(-c3ccccc3)n[nH]2)SC1	.	.	.	.	.	/	/
O=c1[nH]c(=O)n(Cc2ccccc2)c2nc(-c3ccc(Oc4ccc(F)cc4)c([N+](=O)[O-])c3)n(CCO)c12	.	.	/	.	.	/	/
COc1cc(C(=O)NCC(=O)OC(C)C(=O)Nc2ncc(Cl)cc2Cl)cc(OC)c1OC (configuration not stated)	48.2	.	/	.	.	68.9	73.6
SMILES	FBA Mtb inh	FadD28 FP inh	BioA inh	3CLpro inhibitor	GDH-TPI counter-1	Mtb FBA confirm	GDH-TPI counter-2
CCCCn1nc2cc(C(=O)NCC3CC3)ccc2c1OCC	87.7	.	.	.	.	144.1	116.0
CC(C)SCC(=O)Nc1ncc2c(n1)-c1ccccc1CC2	29	.	/	.	.	.	.
Cc1ccc(C2CC(c3cccs3)n3nc(N)nc3N2)cc1 (configuration not stated)	60.5	.	.	.	.	.	.
CC1=NN(C(N)=S)C(=O)C1N=Nc1ccccc1O (configuration not stated)	.	.	.	.	.	/	/
CCOc1ccc(Nc2oc(-c3cccc(Cl)c3)nc2C#N)cc1	.	.	/	.	.	/	/
C[C@@H]1CN([C@@H](C)CO)C(=O)Cc2cc(NC(=O)Nc3ccc(F)cc3)ccc2O[C@@H]1CN(C)C(=O)Nc1ccc2c(c1)OCO2	/	/	.	/	/	/	/
Cc1[nH]n(S(=O)(=O)Cc2ccccc2)c(=O)c1N=Nc1ccccc1Cl	40.3	.	.	.	.	.	.
CNC(=O)c1ccc(-c2sc3nc(N4CCOCC4)c4c(c3c2N)CC(C)(C)OC4)o1	41	.	.	.	.	45	30
CS(=O)(=O)N1[C@@H]2Cn3c(ccc(C4=CCCCC4)c3=O)[C@H]1[C@@H](C(=O)N1CCCCC1)[C@@H]2CO	/	/	.	/	/	/	/
CC1=CC=CC2=NC(=O)CC(C)(C(=O)N(CC(=O)NC3CCCC3)c3ccc(F)cc3)N12 (configuration not stated)	95.2	.	.	.	.	+	+
COc1ccc(S(=O)(=O)Nc2ccc3c(c2)C(=O)N([C@@H](C)CO)C[C@H](C)[C@@H](CN(C)C(=O)Nc2ccccc2)OCCCC[C@@H](C)O3)cc1	/	/	.	/	/	/	/
CCCC(=O)Nc1ccc2c(c1)C(=O)N(C)C[C@@H](OC)[C@H](C)CN(C(=O)c1ccccc1F)[C@H](C)CO2	/	/	.	/	/	/	/
C[C@@H]1CN([C@@H](C)CO)C(=O)c2cccc(NC(=O)Nc3ccc(F)cc3)c2O[C@@H]1CN(C)S(=O)(=O)c1ccccc1	/	/	.	/	/	/	/
COC(=O)c1ccccc1NC(=O)CC(=O)Nc1ccccc1C(=O)OC	.	.	.	.	.	/	/
Cc1cc(OCC(=O)NCCc2cccc(F)c2)c2c(C)cc(=O)oc2c1	.	.	.	.	.	/	/
CC(C)C#Cc1ccc([C@@H]2[C@H](C#N)N(C(=O)CN(C)C)[C@H]2CO)cc1	/	/	.	/	/	/	/
S=c1[nH]c(-c2ccccc2)cn1/N=C/c1ccncc1	35	.	.	.	.	49	42
Cc1cc2nc(/C=C/c3nc4cc(C)c(C)cc4[nH]3)[nH]c2cc1C	37.2	.	.	.	.	149.6	84.8
C[C@@H]1CN([C@@H](C)CO)C(=O)c2cc(NC(=O)C3CCCCC3)ccc2O[C@H]1CN(C)S(=O)(=O)c1cn(C)cn1	/	/	.	/	/	/	/
Cn1c(=O)c2cc(NC(=O)NCc3ccc(F)cc3)ccc2n1Cc1cccc(C(F)(F)F)c1	98	.	.	/	.	152	139
CCCNC(=O)N[C@H]1CC[C@@H](CCn2cc(C3CCCC3)nn2)O[C@H]1CO	/	/	.	/	/	/	/
Cc1cc(OCC(=O)NCC(O)c2ccccc2)c2c(C)cc(=O)oc2c1 (configuration not stated)	77	.	.	.	.	.	.
O=S(=O)(c1cccc(Cl)c1)N1CN(CC2CCCO2)c2nc3ccccc3nc21 (configuration not stated)	36.1	.	.	.	.	187.6	146.0
COc1ccc2cc(C(=O)C3CCCN(C(=O)/C=C/c4ccccn4)C3)ccc2c1 (configuration not stated)	57	.	.	.	.	55	48
C[C@@H]1CN([C@@H](C)CO)C(=O)c2cc(NC(=O)Nc3ccccc3)ccc2O[C@@H]1CN(C)C(=O)Nc1ccc(C(F)(F)F)cc1	/	/	.	/	/	/	/
COc1ccccc1NC(=O)N[C@H]1CC[C@H](CCNC(=O)Cc2ccccn2)O[C@H]1CO	/	/	.	/	/	/	/
CC1(C)CC(NC(=O)COc2ccc3c4c(c(=O)oc3c2)CCCC4)CC(C)(C)N1	52	.	.	.	.	+	+

Screening results as filed in PubChem BioAssay.
